Test results: the supplement of paper PMC11732987, “Enantioselective OTUD7B fragment discovery through chemoproteomics screening and high-throughput optimisation” (Communications Chemistry, 2025)

Columns and labels:
Experiment in all cases: log2 ratio of Biotin-Ahx-Ub-VS probe labelling (fragment/DMSO); higher = less target engagement (more negative = stronger competition), active = hit call of the paper (q ≤ 0.05, log2 ratio ≤ -1)
Details in all cases: compound concentration: 200 uM; treatment time: 3 h
ALG13 = molecular target: T1, ALG13 (UniProt Q9NP73)
T1 sequence (whole entry): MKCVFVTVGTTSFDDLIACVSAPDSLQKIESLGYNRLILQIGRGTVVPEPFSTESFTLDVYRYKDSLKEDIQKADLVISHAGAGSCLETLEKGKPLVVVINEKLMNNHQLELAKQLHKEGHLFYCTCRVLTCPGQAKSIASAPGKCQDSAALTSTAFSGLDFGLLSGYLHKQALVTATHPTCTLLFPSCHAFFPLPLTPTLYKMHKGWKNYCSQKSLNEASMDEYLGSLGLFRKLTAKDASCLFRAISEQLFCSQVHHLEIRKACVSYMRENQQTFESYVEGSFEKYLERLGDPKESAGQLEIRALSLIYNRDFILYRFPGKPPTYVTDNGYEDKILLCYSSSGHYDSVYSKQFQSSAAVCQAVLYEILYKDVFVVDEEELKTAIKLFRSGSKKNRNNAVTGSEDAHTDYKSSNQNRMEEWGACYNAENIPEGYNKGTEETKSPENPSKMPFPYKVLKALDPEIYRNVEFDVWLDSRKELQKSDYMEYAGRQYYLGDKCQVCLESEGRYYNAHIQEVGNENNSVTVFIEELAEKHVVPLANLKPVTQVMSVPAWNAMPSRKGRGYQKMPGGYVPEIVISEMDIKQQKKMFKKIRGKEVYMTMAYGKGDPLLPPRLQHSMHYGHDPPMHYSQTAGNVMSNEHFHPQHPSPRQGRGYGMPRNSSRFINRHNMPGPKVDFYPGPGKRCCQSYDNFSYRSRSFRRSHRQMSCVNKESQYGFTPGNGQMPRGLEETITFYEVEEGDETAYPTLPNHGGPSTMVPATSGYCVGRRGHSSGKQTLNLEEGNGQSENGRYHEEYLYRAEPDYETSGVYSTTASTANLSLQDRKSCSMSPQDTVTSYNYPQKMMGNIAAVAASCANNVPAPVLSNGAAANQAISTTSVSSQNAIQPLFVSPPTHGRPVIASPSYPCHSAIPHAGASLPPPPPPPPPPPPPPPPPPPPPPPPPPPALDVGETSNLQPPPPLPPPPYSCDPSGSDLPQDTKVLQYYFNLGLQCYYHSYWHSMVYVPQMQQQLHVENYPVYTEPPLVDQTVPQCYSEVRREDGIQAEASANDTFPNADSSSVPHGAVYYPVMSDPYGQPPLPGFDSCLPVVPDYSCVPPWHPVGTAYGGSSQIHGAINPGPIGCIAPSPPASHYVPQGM
Summary of the method: (§1)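 Global-median-normalised Spectronaut label-free quantities were compared by unpaired t-test, and values are average log2 ratios of fragment over vehicle. Only proteins with ≥2 unique peptides were used. HEK293T lysate (495 µg per sample) was treated in triplicate with fragment at 200 µM or vehicle for 3 h and then with Biotin-Ahx-Ub-VS at 0.5 µM final for 1 h. Labelled DUBs were then NeutrAvidin-enriched, digested with LysC and trypsin, and run by diaPASEF LC-MS/MS.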

ATXN3 = ATXN3 (UniProt P54252)
Chain of ATXN3 (P54252 whole entry): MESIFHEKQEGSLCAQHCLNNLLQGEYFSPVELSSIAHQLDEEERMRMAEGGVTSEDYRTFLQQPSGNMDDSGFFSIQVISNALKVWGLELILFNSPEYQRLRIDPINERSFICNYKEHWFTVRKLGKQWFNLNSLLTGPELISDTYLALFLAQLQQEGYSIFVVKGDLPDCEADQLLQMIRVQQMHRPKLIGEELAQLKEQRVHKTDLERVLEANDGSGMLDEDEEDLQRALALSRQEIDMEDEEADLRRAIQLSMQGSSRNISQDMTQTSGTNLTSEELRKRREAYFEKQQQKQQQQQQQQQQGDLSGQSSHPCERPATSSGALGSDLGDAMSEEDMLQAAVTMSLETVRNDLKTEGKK
Summary of the method: as §1

BAP1 = molecular target: T2, BAP1 (UniProt Q92560)
T2 sequence (whole entry): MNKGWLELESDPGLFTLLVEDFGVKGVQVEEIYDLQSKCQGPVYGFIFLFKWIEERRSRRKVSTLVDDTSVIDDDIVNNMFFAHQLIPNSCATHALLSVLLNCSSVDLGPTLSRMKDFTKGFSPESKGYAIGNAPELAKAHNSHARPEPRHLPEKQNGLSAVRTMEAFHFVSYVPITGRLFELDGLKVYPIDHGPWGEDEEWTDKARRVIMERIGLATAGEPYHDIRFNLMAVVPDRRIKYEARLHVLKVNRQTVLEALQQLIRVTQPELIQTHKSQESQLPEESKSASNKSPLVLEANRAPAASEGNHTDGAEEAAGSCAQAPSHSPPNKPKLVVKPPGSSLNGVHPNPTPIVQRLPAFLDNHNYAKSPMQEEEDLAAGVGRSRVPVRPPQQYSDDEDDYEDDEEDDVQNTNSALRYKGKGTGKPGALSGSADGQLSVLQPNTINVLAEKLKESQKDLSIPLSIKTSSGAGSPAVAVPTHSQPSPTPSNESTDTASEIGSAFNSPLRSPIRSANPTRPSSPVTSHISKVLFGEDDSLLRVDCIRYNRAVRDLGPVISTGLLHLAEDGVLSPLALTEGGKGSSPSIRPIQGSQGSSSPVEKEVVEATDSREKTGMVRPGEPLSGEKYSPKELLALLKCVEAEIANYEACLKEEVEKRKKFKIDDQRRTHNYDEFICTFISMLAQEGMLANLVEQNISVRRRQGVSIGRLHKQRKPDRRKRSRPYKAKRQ
Summary of the method: as §1

EIF3F = EIF3F (UniProt O00303)
Chain of EIF3F (O00303 whole entry): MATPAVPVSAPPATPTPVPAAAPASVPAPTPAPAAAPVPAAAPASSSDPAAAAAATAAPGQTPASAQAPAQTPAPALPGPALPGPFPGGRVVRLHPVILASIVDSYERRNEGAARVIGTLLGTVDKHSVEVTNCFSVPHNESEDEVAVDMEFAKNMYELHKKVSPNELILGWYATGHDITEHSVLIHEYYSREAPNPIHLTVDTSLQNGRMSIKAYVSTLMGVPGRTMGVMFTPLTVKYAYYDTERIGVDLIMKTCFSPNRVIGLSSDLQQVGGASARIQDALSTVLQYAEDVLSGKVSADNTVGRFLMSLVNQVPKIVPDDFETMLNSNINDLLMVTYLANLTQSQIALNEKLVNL
Summary of the method: as §1

EIF3H = EIF3H (UniProt O15372)
Chain of EIF3H (O15372 whole entry): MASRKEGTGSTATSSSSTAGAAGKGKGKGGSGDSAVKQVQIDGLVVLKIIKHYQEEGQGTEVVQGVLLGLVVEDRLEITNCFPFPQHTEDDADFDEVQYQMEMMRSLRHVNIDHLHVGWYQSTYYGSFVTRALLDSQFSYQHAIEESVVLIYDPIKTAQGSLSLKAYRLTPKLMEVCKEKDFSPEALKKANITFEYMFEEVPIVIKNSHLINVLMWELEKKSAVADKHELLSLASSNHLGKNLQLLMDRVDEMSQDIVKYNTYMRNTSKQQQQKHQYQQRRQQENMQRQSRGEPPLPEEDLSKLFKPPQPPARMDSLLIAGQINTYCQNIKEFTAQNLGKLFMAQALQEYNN
Summary of the method: as §1

FAM105A = molecular target: T3, FAM105A (UniProt Q9NUU6)
T3 sequence (whole entry): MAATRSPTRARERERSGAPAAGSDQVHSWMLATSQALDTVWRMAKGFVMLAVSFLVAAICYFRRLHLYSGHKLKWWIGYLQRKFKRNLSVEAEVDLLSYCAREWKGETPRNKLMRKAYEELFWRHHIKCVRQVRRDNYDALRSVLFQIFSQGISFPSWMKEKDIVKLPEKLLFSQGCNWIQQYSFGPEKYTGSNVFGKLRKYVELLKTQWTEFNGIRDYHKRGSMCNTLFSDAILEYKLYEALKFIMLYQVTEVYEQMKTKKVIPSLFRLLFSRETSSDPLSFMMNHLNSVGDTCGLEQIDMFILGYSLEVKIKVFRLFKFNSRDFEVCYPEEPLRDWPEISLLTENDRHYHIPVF
Summary of the method: as §1

OTUB1 = OTUB1 (UniProt Q96FW1)
Chain of OTUB1 (Q96FW1 whole entry): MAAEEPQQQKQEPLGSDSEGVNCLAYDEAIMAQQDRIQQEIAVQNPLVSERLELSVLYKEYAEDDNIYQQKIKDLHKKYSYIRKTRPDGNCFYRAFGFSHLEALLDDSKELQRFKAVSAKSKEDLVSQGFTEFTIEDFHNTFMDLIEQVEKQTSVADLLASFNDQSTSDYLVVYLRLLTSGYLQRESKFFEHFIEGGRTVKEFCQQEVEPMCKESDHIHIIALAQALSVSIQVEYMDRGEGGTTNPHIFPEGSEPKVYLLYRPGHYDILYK
Summary of the method: as §1

OTUD4 = molecular target: T4, OTUD4 (UniProt Q01804)
T4 sequence (whole entry): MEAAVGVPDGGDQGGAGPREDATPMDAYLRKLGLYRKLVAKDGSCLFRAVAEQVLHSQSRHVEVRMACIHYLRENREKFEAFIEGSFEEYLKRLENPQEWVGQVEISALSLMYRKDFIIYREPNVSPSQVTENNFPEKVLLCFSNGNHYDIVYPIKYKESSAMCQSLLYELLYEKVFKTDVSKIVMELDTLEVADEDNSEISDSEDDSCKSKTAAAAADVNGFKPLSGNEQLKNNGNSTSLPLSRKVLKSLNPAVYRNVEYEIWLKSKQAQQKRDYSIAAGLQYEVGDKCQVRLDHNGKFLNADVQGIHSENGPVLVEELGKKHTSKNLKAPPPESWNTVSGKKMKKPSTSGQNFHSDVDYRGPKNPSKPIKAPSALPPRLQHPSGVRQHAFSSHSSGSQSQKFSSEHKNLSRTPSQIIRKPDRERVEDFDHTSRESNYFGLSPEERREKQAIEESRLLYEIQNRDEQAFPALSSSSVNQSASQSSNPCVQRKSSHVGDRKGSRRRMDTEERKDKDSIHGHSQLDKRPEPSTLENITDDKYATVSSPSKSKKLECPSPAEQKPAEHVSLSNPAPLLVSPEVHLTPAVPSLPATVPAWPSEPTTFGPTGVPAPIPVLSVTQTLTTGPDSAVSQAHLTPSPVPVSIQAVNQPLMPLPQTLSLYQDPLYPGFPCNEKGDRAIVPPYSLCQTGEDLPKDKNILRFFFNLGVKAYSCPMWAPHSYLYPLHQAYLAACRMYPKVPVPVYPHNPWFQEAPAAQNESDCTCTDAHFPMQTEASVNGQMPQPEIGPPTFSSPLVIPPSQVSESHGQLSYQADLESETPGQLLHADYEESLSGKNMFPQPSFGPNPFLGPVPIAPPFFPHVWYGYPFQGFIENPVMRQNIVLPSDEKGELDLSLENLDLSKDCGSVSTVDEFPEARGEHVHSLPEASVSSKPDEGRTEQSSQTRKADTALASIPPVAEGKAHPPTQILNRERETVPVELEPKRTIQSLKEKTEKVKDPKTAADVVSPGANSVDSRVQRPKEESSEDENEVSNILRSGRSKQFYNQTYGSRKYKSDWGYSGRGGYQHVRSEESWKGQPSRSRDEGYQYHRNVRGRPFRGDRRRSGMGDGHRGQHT
Summary of the method: as §1

OTUD5 = molecular target: T5, OTUD5 (UniProt Q96G74)
T5 sequence (whole entry): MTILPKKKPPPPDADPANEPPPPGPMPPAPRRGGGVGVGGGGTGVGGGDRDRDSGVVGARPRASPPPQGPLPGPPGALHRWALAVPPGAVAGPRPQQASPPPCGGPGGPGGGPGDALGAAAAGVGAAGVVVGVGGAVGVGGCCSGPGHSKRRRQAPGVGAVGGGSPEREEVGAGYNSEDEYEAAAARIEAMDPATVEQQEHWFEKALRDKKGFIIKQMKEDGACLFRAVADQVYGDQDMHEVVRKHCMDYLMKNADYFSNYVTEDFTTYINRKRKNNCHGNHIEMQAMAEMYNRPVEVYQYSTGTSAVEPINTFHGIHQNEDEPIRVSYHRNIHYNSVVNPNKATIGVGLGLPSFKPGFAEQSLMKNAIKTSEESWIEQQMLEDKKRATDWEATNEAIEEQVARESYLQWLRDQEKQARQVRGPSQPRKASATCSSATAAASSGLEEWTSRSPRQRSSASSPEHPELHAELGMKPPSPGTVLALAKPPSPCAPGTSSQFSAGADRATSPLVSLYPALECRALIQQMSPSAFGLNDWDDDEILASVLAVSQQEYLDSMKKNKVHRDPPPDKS
Summary of the method: as §1

Measured: log2 ratio of Biotin-Ahx-Ub-VS probe labelling

Cc1ncc2c(n1)CCN(C(=O)CCl)C2
inactive: ALG13 -0.466 | ATXN3 -0.614 | BAP1 -0.39 | EIF3F -0.159 | EIF3H 0.129 | FAM105A 0.443 | OTUB1 -0.578 | OTUD4 -0.0123 | OTUD5 -0.606
